Screen size: about 68,000 compounds; about 2,700 (4%) showed an effect of 50% or more. For the sample, strong results were picked, then their nearest neighbours and some compounds at random.

Our source for the INHIBITION values is ChEMBL document CHEMBL4513216, “Probing the Open Global Health Chemical Diversity Library for Multistage-Active Starting Points for Next-Generation Antimalarials” (ACS Infect Dis, 2020).

The test system of this assay is Plasmodium berghei. Put plainly: Screen against P. berghei liver stage (PbLuc), transformed with Luciferase, at 2uM. Particulars: tested at 2 uM. The assay is classed as functional, HepG2.
Consider `O=C1NCCCCC1NC(=O)N1CCCc2cc(F)ccc21` (configuration not stated), for which the INHIBITION is given as -30.43%.
On to `c1cnn(CC2CN(c3ncnc4ccsc34)CCO2)c1` (configuration not stated), for which the INHIBITION worked out at 32.39%.
The result for `COCCNC(=O)CN(C)C(C)c1nc(C)no1` (configuration not stated) reads -4.01%; that for `O=C(NC1CCCC1)O[C@H]1COCCN(c2nc3ccccc3s2)C1`, 51.26%; that for `COc1cccc(CN2CCC(CO)(Cc3ccc(Cl)cc3)CC2)c1O`, 71.83%.
Regarding `Cc1cc(C(=O)N(CC(F)(F)F)C2CCOCC2)c(C)o1`, the INHIBITION amounted to 7.68%.
The figure for `Cc1nc(C)n(CCC(=O)N2CCc3ncc(Cl)cc3C2)n1` is 40.31%; for `Cc1ccc(N(CC(=O)N2CCCCC2)C(=O)C2CCCO2)cc1` (configuration not stated) it is -82.35%.
The figure for `Cc1ccc(C(=O)N2CCN(C(=O)Nc3ccccn3)CC2)o1` is 60.93%; for `COc1ccc(Cl)cc1NCCC(=O)NCCNc1cnccn1` it is -22.83%; for `CC(NC(=O)NCCCN1CCc2ccccc2C1)c1nncn1C` (configuration not stated) it is 10.53%.
Regarding `COCC1CCN(S(=O)(=O)c2ccc(C(=O)NCC(F)F)cc2)C1` (configuration not stated), the INHIBITION was found to be 15.44%.
The result for `CCCS(=O)(=O)N(C)C(=O)CCc1ccsc1` reads 8.59%; that for `O=c1c(=CS(=O)(=O)Nc2ccc(Br)cc2)[nH]c(=O)n2cccc12`, -42.73%; that for `CN1CCc2[nH]cnc2C12CCN(C(=O)CCc1cccs1)CC2`, 46.51%.
The figure for `COc1ccccc1OCCN1CCCC(c2cc(C(N)=O)[nH]n2)C1` (configuration not stated) is 31.51%; for `CS(=O)(=O)Cc1nc(CN2CCC(C(F)(F)F)CC2)cs1` it is 62.51%; for `COc1ccc2c(c1)CCCN(C(C)C(=O)NC(C)C)C2` (configuration not stated) it is 47.68%.
As to `CCn1cnnc1C1CCN(C(=O)c2cccc(C)c2C)CC1`, the INHIBITION worked out at 1.02%.
The figure for `Cc1ncnc2c1CCN(C(=O)c1ccoc1)CC2` is 33.47%; for `Cc1cc(C)c(CCNC(=O)CN2CCCN(C(N)=O)CC2)c(C)c1` it is 66.74%.
The figure for `Cc1cc(C)nc(C2CCN(C(=O)CCn3ncc4ccccc43)C2)n1` (configuration not stated) is 30.73%; for `CCC(C)N(CCOC)Cc1nc2c(cnn2C)c(=O)[nH]1` (configuration not stated) it is 29.19%; for `Cc1ccc(C)n1-c1c(C(=O)NCC(C)N(C)C)cnn1C` (configuration not stated) it is 28.5%.
For `CSCC(C)(O)CNc1cccc(F)c1C#N` (configuration not stated), the INHIBITION came out at 52.6%.
The result for `O=C1CC(c2ccncc2)C2(CCN(Cc3ccc(F)cc3)CC2)N1` (configuration not stated) reads 6.03%; that for `CSc1ccc(-c2nc(CN3CCC(NC(C)=O)CC3)c(C)o2)cc1`, -11.37%.
The result for `CC(C)(C)OCC1CN(Cc2cccs2)S(=O)(=O)c2cnccc2O1` (configuration not stated) reads 35.6%; that for `N#Cc1c(Cl)nsc1NCc1cccnc1OC1CCCC1`, -59.9%; that for `Cc1cc(NC2CCc3ncnn3C2)n2nc(C(F)(F)F)nc2n1` (configuration not stated), -30.02%.
The figure for `c1ccc(-c2nc(CN3CCn4c(nnc4C4CC4)C3)cs2)cc1` is 34.39%.
For `Cc1noc(C)c1C(=O)N1CCC(c2[nH]ncc2S(C)(=O)=O)C1` (configuration not stated), the INHIBITION is recorded as 13.58%.
Take `CCc1nnc(C2Cc3ccccc3CN2Cc2cc(C)on2)o1` (configuration not stated): the INHIBITION came out at 33.9%.
The result for `COc1cc2c(nn1)CCN(Cc1nc(Cc3ccccc3)no1)C2` reads 48.93%; that for `CC(C)(C)OC(=O)NCC1CCCCN1Cc1ccccn1` (configuration not stated), -43.28%; that for `COCc1nc(C(=O)N2CCCC(n3cccn3)C2)cs1` (configuration not stated), 21.89%.
Turning to `Cc1ccn2c(F)c(C(=O)N3CCC4(CCC(=O)N(C)C4)CC3)nc2c1`, the INHIBITION is 6.81%.
The figure for `CSCC(C)(O)CNS(=O)(=O)c1ccc(F)cc1` (configuration not stated) is -40%; for `CCOc1cccc(C(=O)N2CCN(c3nccc(OC)n3)CC2)c1` it is 8.37%; for `O=S(=O)(NCCCn1cncn1)c1ccc2c(c1)OCCO2` it is 65.71%.
With `CC(=O)N1CCO[C@@H]2CN(S(=O)(=O)c3cccnc3)C[C@@H]2C1`, the INHIBITION worked out at -37.03%.
Take `COc1ccccc1OC1(C(=O)O)CCN(c2nc(C)cnc2C)CC1`: the INHIBITION turned out to be 33.9%.
The result for `CN1Cc2nc[nH]c2C[C@H]1C(=O)NC1CCCCC1` reads 60.6%; that for `Cc1ccc(F)cc1NC(=O)C1CCCN1C(=O)C(C)C` (configuration not stated), 15.27%; that for `O=c1c(S(=O)(=O)N2CCCC2)cccn1Cc1ccccc1Cl`, 52.89%.
The result for `CN(C)C(C(=O)NCC1(C)COC1)c1cccc(F)c1` (configuration not stated) reads -15.77%; that for `c1cc(CN2Cc3nccn3CC(Cn3cncn3)C2)ccn1` (configuration not stated), -6.68%; that for `CC(COc1ccc(F)cc1F)NC(=O)NCCN1CCOCC1` (configuration not stated), -30.55%.
The figure for `COCC1CN(CC2CC2)Cc2ncn(CC3CC3)c21` (configuration not stated) is -21.31%; for `Cc1cc(C(=O)N2CC[C@H]3C[C@H](c4ccncn4)O[C@@H]3C2)c(C)[nH]1` it is -16.33%; for `O=C(CSc1nnc[nH]1)NCc1sccc1Br` it is 32.1%.
Turning to `CCc1nc(C)c(CN2CCOC(Cc3ccccc3Cl)C2)[nH]1` (configuration not stated), the INHIBITION is recorded as -26.78%.
The figure for `OC(CN1CCN(CC2CC2)CC1)c1ccc(Br)cc1` (configuration not stated) is 50.32%; for `CNc1cc(C2CCCN(C(=O)c3ccc(=O)[nH]n3)C2)ccn1` (configuration not stated) it is 27.54%; for `Cc1ccnn1CCC(=O)N1CCN(C2CCc3ccccc3C2)CC1` (configuration not stated) it is 14.13%.
The result for `CC(C)c1nc(CNc2ccc(CCO)cc2)cs1` reads 2.76%; that for `Cc1nc(-c2ccccc2)n(CC(=O)NCC(C)C)n1`, 26.4%.
As to `CN(C)c1ccc(NC(=O)CN2CCS(=O)(=O)CC2)cn1`, the INHIBITION was 71.64%.
The figure for `O=C(c1cc(C2CC2)no1)N1C[C@@H]2CC[C@H]1CN(Cc1ccccn1)C2` is -62.92%; for `CCC1=NOC(CNCc2cnc(-c3ccccc3C)s2)C1` (configuration not stated) it is -31.79%; for `Cc1cc(C(C)(O)CNC(=O)OC(C)(C)C)c(C)o1` (configuration not stated) it is 25.21%.
Take `CN1CCCC1CCNC(=O)c1ccccc1-n1cnc(CN)c1` (configuration not stated): the INHIBITION was 22.95%.
As to `CC1(C)CN(CCC(=O)NCc2cccc(Cl)c2)CC[C@]1(C)O`, the INHIBITION worked out at -70.63%.
The result for `Cc1cc(=O)[nH]c(=O)n1COCCOCc1ccccc1` reads 30.48%.
The result for `N[C@H]1CN(Cc2cnc(N3CCCC3)nc2)C[C@@H]1C1CC1` reads 22.18%.
The figure for `CCc1nccn1C1CCCN(C(=O)c2csc(COC)n2)C1` (configuration not stated) is 24.15%; for `CC1CN(C(=O)CN(Cc2ccco2)Cc2cccs2)CCO1` (configuration not stated) it is 26.78%.
For the compound `Cc1ccc(Cn2nc(C)c3c(C(=O)O)c(Cl)c(C4CC4)nc32)cc1`, the INHIBITION is 26.11%.
The figure for `CC(C)C[C@@H](CO)n1cc(-c2cnc(-c3ccco3)nc2)nn1` is -39.9%; for `O=C1[C@H]2CN(CC3CC3)C[C@H]2CN1Cc1cccc(F)c1` it is 26.52%.
The figure for `Cc1cc(F)ccc1NC(=O)Cn1cc(C(=O)O)ccc1=O` is 55.39%; for `CSC1(CNC(=O)N(C)Cc2ccc(C)s2)CCOCC1` it is -18.99%; for `CCc1nnc(CN(C)C2CCCN(Cc3noc(C4CC4)n3)C2)o1` (configuration not stated) it is -7.13%.
Take `Cc1nc(-c2ccncc2)ncc1C(C)NC(=O)Cn1ccccc1=O` (configuration not stated): the INHIBITION came to 10.02%.
The result for `c1csc(-c2nc(CN3CCOC(Cn4cncn4)C3)cs2)c1` (configuration not stated) reads 66.97%; that for `Cn1cnc2c1CCN(Cc1csc(Cc3ccccc3)n1)C2`, 33.61%; that for `Cc1ccc2nc(C3CCCN3Cc3csc(C)n3)[nH]c2c1` (configuration not stated), 29.53%.
The figure for `O=C(COC[C@@]12CCC[C@@H]1CN(C1CCCC1)C2)N1CCCC1` is -9.14%; for `O=C(NCc1cccnc1)N1CCC2(CC(=O)N(c3ccsc3)C2)C1` (configuration not stated) it is 13.92%; for `CCn1cc(S(=O)(=O)NCC(OC)c2ccccc2)cn1` (configuration not stated) it is 58.12%.
Turning to `CNC(=O)CN1C(=O)CN(C(=O)COC)CCC(OC)c2ccccc21` (configuration not stated), the INHIBITION was -8.2%.
The result for `CCN1CCN(C2CCN(Cc3nnc(C4CC4)o3)CC2)C1=O` reads -8.9%; that for `CCCSc1ccccc1NC(=O)N1CCC(N2CCSCC2)CC1`, 27.05%.
For `CN(C)S(=O)(=O)N1CCCC(c2ccncn2)C1` (configuration not stated), the INHIBITION is on record as 31.98%.
Consider `Cc1cnc(CNCc2cnc(-c3ccccc3C)s2)cn1`, for which the INHIBITION is on record as 58.53%.
In the case of `N#CC1(NC(=O)COC(=O)Cn2cccn2)CCCC1`, the INHIBITION was determined as -40.04%.
On to `Oc1coc2cc(OC[C@@H]3CCCN4CCCC[C@H]34)ccc12`, for which the INHIBITION was determined as -61.71%.
The figure for `Cc1cncc(Oc2ccc(CN)cc2)n1` is 32.31%; for `O=C(CCOc1cccc(F)c1)N1CCCC1Cn1cccn1` (configuration not stated) it is 8.37%; for `CCCc1noc(C2CC(=O)N(Cc3ccccc3)C2)n1` (configuration not stated) it is 39.58%.
The figure for `CC1(C)CNC(=O)c2nc(C3CCN(C(=O)C4CC4)CC3)[nH]c2C1` is 33.4%; for `O=C1NC2(CCN(C(=O)N3CCOCC3)CC2)CC1c1cccnc1` (configuration not stated) it is 78.29%; for `COCCN1CCc2ccc(=O)n(Cc3csc(C)n3)c2CC1` it is -80.01%.
As for `COc1ccc(-c2ccc(C(=O)NCCCC(N)=O)c(F)c2)c(F)c1`, the INHIBITION is listed as 53.81%.
Consider `O=C(C1CCCc2[nH]ncc21)N1CCCC2(C1)OCCO2` (configuration not stated), for which the INHIBITION was 64.92%.
The figure for `COc1ccc(-n2cnnc2CC2CCNCC2)cc1` is -22%; for `CCn1ncc(C(=O)NCc2ccc(C)c(OC)c2)c1C(F)(F)F` it is 55.52%.
The figure for `NC(=O)c1ccc(NC2CCOC3(CCCC3)C2)nn1` (configuration not stated) is -0.45%; for `CN(C)c1ccc(CN2C[C@@H]3CC[C@H]2CN(C2CCOCC2)C3)cn1` it is 25.52%; for `CN(Cc1ccco1)C[C@H]1OC[C@@H]2CCN(Cc3ccccn3)C[C@@H]21` it is -1.63%.
The figure for `N#Cc1cccnc1NCc1cccc(C(=O)NCC2CCCCO2)c1` (configuration not stated) is 27.85%.
Regarding `Cc1nccn1-c1nccnc1C1CCCN(C)C1` (configuration not stated), the INHIBITION is recorded as 1.75%.
On to `Cc1ccc2c(c1)C(=O)NCC1(CCN(Cc3ccccc3)CC1)O2`, for which the INHIBITION stood at 34.9%.
The figure for `N#Cc1cccc(C(=O)N2CC(c3nc(-c4cccnc4)no3)C2)c1` is 25.53%; for `CN(C)C(=O)COC[C@]12COC[C@H]1CN(Cc1ccccc1)C2` it is 42.18%; for `CC(C)NC(=O)N1C[C@@H]2C[C@H](C(=O)NCc3ccccc3)[C@H](C1)O2` it is 36.17%.
`CS(=O)(=O)N1CCO[C@@H]2CN(C(=O)Cc3cccs3)CC[C@@H]2C1`: the INHIBITION is 20.87%.
